From PubChem BioAssay AID651899 (Broad Institute, 2012)
Results with a measured potency or affinity are listed apart. Calls of active or inactive are those of the source. How the calls were made is not given here.

Experiment: cytotoxicity in HEK293 cells, dose response, cytotoxicity control, cell-based, plate reader, cherry-pick (AID 651899);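 further: cells exposed to compound for 48 hours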
Settings: series mostly up to 26 µM

Row | Compound | outcome
1 | CCc1nn(CC(=O)N2CCN(Cc3ccc4c(c3)OCO4)CC2)c(=O)c2cc3occc3n12 | inactive
2 | CN1CCCC1CCOC(C)(c1ccccc1)c1ccc(Cl)cc1 (stereo not given) | inactive
3 | CC(=O)CSc1nnc(CSc2ncccn2)n1C1CCCCC1 | inactive
4 | CC(=O)c1ccc(NC(=O)CN2CCN(c3ccccc3)CC2)cc1 | inactive
5 | O=C(C[C@@H]1C[C@@H]2c3cc(NC(=O)c4cccnc4)ccc3O[C@@H]2[C@@H](CO)O1)NCCc1ccccc1 | inactive
6 | CC(=O)c1ccc(C(=O)N2CCCC(Nc3ccccc3)C2)s1 (stereo not given) | inactive
7 | Cn1nnc2cc(C(=O)N3CCC(c4ccccc4)C3)ccc21 (stereo not given) | inactive
8 | O=C(Nc1ccc(Cl)c(-c2nc3ccccc3[nH]2)c1)c1cccnc1 | inactive
9 | COC(=O)C1C(=O)C=C(Nc2ccc(F)cc2)CC1c1ccc(OC)cc1 (stereo not given) | inactive
10 | CCC(=O)N1CC[C@@H]2[C@H]1c1cc(-c3cccc(F)c3)ccc1N(C)[C@@H]2CO | inactive
11 | COc1cc2cnc(-c3cccnc3)cc2cc1OC | inactive
12 | COc1ccc(NC(=O)c2ccc(S(=O)(=O)N(C)C)cc2)cc1OC | inactive
13 | COc1ccc(Cn2ccc(=O)c(Cc3c(Cl)cccc3Cl)c2C)cc1 | inactive
14 | CCC(CO)Oc1cc(NC(=O)c2cccc(F)c2)c2ncn(C(C)C)c2c1 (stereo not given) | inactive
15 | C/C=C/c1ccc2c(c1)O[C@@H](CN(C)C(=O)Nc1ccc(OC)cc1)[C@@H](C)CN([C@@H](C)CO)S2(=O)=O | inactive
16 | Cc1nc(=O)c(-c2ccccc2)c(C)n1-c1ccc(Br)cc1 | inactive
17 | CN(Cc1ccccc1)C(=O)CCS(=O)(=O)c1ccc2c(c1)NC(=O)CS2 | inactive
18 | Cc1ccc(Cc2c(C)nc3nc(SCC(=O)NCCCN4CCCCC4)nn3c2C)cc1 | inactive
19 | O=C(Nc1ccc2snnc2c1)N1CCN(c2ccccc2)CC1 | inactive
20 | O=C(C1CCOCC1)N1CC[C@@H]2[C@H](CO)Nc3ccc(Br)cc3[C@@H]21 | inactive
21 | Cn1nnc2cc(C(=O)Nc3cccnc3)ccc21 | inactive
22 | CC(=O)OCC(=O)[C@@]1(OC(C)=O)[C@@H](C)C[C@H]2[C@@H]3C[C@H](F)C4=CC(=O)C=C[C@]4(C)[C@@]3(F)[C@@H](O)C[C@@]21C | inactive

Row | Compound | outcome
23 | COc1ccc(C(=O)Nc2cccnc2)cc1OC | inactive
24 | COCCNC(=O)C[C@@H]1CC[C@@H]2[C@H](COc3ccc(NC(=O)Nc4cccc(F)c4)cc3C(=O)N2C)O1 | inactive
25 | CN1c2ccc(-c3cccc(F)c3)cc2[C@H]2[C@H](CCN2C(=O)C2CCOCC2)[C@H]1CO | inactive
26 | CCCCN1C(=O)c2ccc(C(=O)Nc3cccnc3)cc2C1=O | inactive
27 | Cc1nc2c(C(=O)N3CCN(c4ccccn4)CC3)cnn2c(C)c1Cc1cccc(Cl)c1 | inactive
28 | Nc1cc(C(=O)O)ccc1Nc1ccccc1 | inactive
29 | O=C(CSc1nc2c(c(=O)n1-c1ccccc1)SCC2)N1CCOCC1 | inactive
30 | O=C(c1ccccc1F)N1CC[C@@H]2[C@H]1c1cc(Br)ccc1N[C@@H]2CO | inactive
31 | C=CCn1c(SCc2c(C(=O)OC)sc(N)c2C(=O)OC)nnc1-c1ccc(Cl)cc1 | inactive
32 | CO[C@H]1CN(C)C(=O)c2ccc(NC(C)=O)cc2OC[C@@H](C)N(C(=O)C2CCCCC2)C[C@H]1C | inactive
33 | COc1ccc(C2c3c(-c4cc(Cl)c(C)cc4O)n[nH]c3C(=O)N2Cc2cccnc2)cc1OC (stereo not given) | inactive
34 | Cc1cc(C(=O)NC2CC(C)(C)Cc3c2cnn3-c2cccc(F)c2)nn1C (stereo not given) | inactive
35 | Cc1ccc(-c2nn(CCC(=O)Nc3cccnc3)c(=O)c3ccccc23)cc1 | inactive
36 | CCOC(=O)c1ccc(N2C(=O)c3n[nH]c(C)c3C2c2ccc(OC)c(OC)c2)cc1 (stereo not given) | inactive
37 | O=C(c1ccc2c(c1)OCO2)N1CC[C@@H]2[C@H](CO)Nc3ccc(-c4ccc(F)cc4)cc3[C@@H]21 | inactive
38 | Cc1c(OC(C)C(=O)NCc2ccccn2)ccc2c3c(c(=O)oc12)CCC3 (stereo not given) | inactive
39 | Cc1ccc(Cc2c(C)nc3nc(SCC(=O)NCc4ccco4)nn3c2C)cc1 | inactive
40 | Cc1cccc(-c2ccc3c(c2)C2CC3CCN2)c1 (stereo not given) | inactive
41 | O=C(C[C@@H]1C[C@@H]2c3cc(NC(=O)c4cccnc4)ccc3O[C@@H]2[C@@H](CO)O1)NCc1cccnc1 | inactive
42 | COc1cccc(-c2ccc3c(c2)[C@H]2[C@H](CCN2C(=O)C2CCC2)[C@@H](CO)N3)c1 | inactive
43 | Cc1nc(-c2cccnc2)sc1C(=O)Nc1cccc(C(F)(F)F)c1 | inactive
44 | Cc1cnc(C(=O)NC2CC(C)(C)Cc3c2cnn3-c2cccc(F)c2)cn1 (stereo not given) | inactive

Row | Compound | outcome
45 | CN1c2ccc(-c3cccc(F)c3)cc2[C@H]2[C@H](CCN2C(=O)c2ccc3c(c2)OCO3)[C@H]1CO | inactive
46 | O=C(NC1CCCc2c1cnn2-c1cc(F)cc(F)c1)c1ccc[n+]([O-])c1 (stereo not given) | inactive
47 | CN1c2ccc(-c3ccccc3)cc2[C@H]2[C@H](CCN2C(=O)Cc2ccccn2)[C@H]1CO | inactive
48 | CC1=C(C#N)C(c2cccnc2)C2=C(CC(c3ccc(Cl)cc3)CC2=O)N1 (stereo not given) | inactive
49 | Cc1nnc(N2CCC(C(=O)N3CCCCC3)CC2)c2nn(-c3ccc(Cl)cc3)c(C)c12 | inactive
50 | COc1ccc(CCNC(=O)c2cnc3n(c2=O)CCS3)cc1OC | inactive
51 | Nn1c(SCCOc2ccccc2)nnc1-c1cccnc1 | inactive
52 | COc1ccc(-c2ccc3c(c2)C2CC3CCN2)cc1 (stereo not given) | inactive
53 | C[C@@H]1CN([C@H](C)CO)C(=O)c2cc(C#Cc3cccnc3)cnc2O[C@H]1CN(C)S(C)(=O)=O | inactive
54 | O=C(c1ccncc1)N1CC[C@@H]2[C@H](CO)Nc3ccc(Br)cc3[C@@H]21 | inactive
55 | Cc1cc2c(c(=O)n1Cc1cccnc1)C(c1cccs1)C(C#N)=C(N)O2 (stereo not given) | inactive
56 | O=C(Nc1ncc2c(n1)CC(c1ccco1)CC2=O)c1ccccc1 (stereo not given) | inactive
57 | Cc1nc2nc(SCC(=O)NCc3ccco3)nn2c(C)c1Cc1c(F)cccc1Cl | inactive
58 | O=C(C[C@H]1C[C@@H]2c3cc(NC(=O)c4cccnc4)ccc3O[C@@H]2[C@@H](CO)O1)NCC(F)(F)F | inactive
59 | COc1cc(/C=C/C(=O)Nc2cccnc2)cc(OC)c1OC | inactive
60 | CC(=O)c1ccc(C(=O)N2CCCC(CCC(=O)N(C)CCc3ccccn3)C2)s1 (stereo not given) | inactive
61 | COc1ccc(NC2CCCN(C(=O)c3ccc(C(C)=O)s3)C2)cc1 (stereo not given) | inactive
62 | C/C=C/c1ccc2c(c1)O[C@@H](CN(C)C(=O)Nc1ccccc1)[C@H](C)CN([C@H](C)CO)S2(=O)=O | inactive
63 | CCCc1cc(=O)oc2c3c(cc(OCC(=O)NCCCn4ccnc4)c12)OC(C)(C)CC3 | inactive
64 | CC1CN(C(=O)Nc2ccc3snnc3c2)c2ccccc21 (stereo not given) | inactive
65 | Cc1c(NC(=O)c2cc3ccccc3o2)cccc1-n1cnnn1 | inactive
